Here are results for 63 molecules from ChEMBL document CHEMBL4513216, “Probing the Open Global Health Chemical Diversity Library for Multistage-Active Starting Points for Next-Generation Antimalarials” (ACS Infect Dis, 2020).

Out of some 69,000 compounds screened, about 8,600 (12%) showed an effect of 50% or more. Many of the other results were omitted from the sample, so strong results are more common in it than they were.

The test deals with Plasmodium berghei. Kind of test: Screen against P. berghei liver stage (PbLuc), transformed with Luciferase, at 10uM. As to conditions: tested at 10 uM. In kind it is functional, HepG2.
On to `Cn1cc(C(NCCc2ccccn2)c2cccc(F)c2)cn1` (stereo not drawn), for which the INHIBITION was -1.75%.

`Cc1oc(-c2nc(C#N)c(NC(C)C)o2)cc1S(=O)(=O)N1CCCC1`: the INHIBITION came to 34.6%.

For the molecule `Cn1cnnc1CNC(=O)c1ccc(Br)cc1O`, the INHIBITION is given as -48.5%.

For `CSc1ccc(OCCN2CCC(n3cncn3)CC2)cc1`, the INHIBITION amounted to 27.6%.

Take `CCc1noc(CN(C)Cc2cc3ccc(Cl)cc3[nH]c2=O)n1`: the INHIBITION is recorded as -4.37%.

In the case of `CCOC(=O)N1[C@@H](c2ccco2)[C@@H](C(=O)O)C[C@]12CCCCNC2=O`, the INHIBITION amounted to -8.8%.

As for `CC(C)NC(=O)C1(CC2CC(c3ccc(F)cc3)=NO2)CCNCC1` (stereo not drawn), the INHIBITION is recorded as 65.7%.

In the case of `Cc1nnsc1-c1nnc2sc(C(C)C)nn12`, the INHIBITION came out at 12.5%.

With `CCn1cnnc1CNC(=O)NC(c1cccs1)C1CCCC1` (stereo not drawn), the INHIBITION is listed as -9.76%.

As for `Cc1cc(C(F)(F)F)nn1CC(C)C(=O)NC(C)C` (stereo not drawn), the INHIBITION was 42.4%.

As to `Cn1ncc2c(=O)[nH]c(CN3CCC(Cc4ccccc4)CC3)nc21`, the INHIBITION came out at 52.7%.

With `O=C(NCCn1cccc1)C1CCCOC1` (stereo not drawn), the INHIBITION is listed as 39.8%.

In the case of `O=C(c1cc[nH]n1)N1CCc2c(nc(N3CCCCC3)[nH]c2=O)C1`, the INHIBITION is recorded as 3.91%.

For the molecule `CS(=O)(=O)CCCC(=O)Nc1cc(Cl)c(Cl)cn1`, the INHIBITION came out at 15.7%.

For `CCN1CCN(C2CCN(C(C(N)=O)c3ccc(F)cc3)CC2)C1=O` (stereo not drawn), the INHIBITION is given as 16.6%.

Turning to `CN1CCC(c2cccc(Cc3ccccc3)n2)CC1`, the INHIBITION is given as 82.7%.

Take `CCOc1ccccc1NC(=O)CN(C)Cc1ccccc1Cl`: the INHIBITION is recorded as 32%.

On to `CC(C1CCN(C(=O)c2coc(CN3CCOCC3)c2)CC1)N(C)C` (stereo not drawn), for which the INHIBITION was 35.8%.

Consider `CC(=O)Nc1nc2c(s1)CN(CC(=O)Nc1ccc(C)c(Cl)c1)CC2`, for which the INHIBITION was 24.2%.

For `N#Cc1cccc(NC(=O)C2CCCN2c2nccs2)c1` (stereo not drawn), the INHIBITION turned out to be 17.865%.

On to `OCCC1CN(c2ncnc3[nH]cnc23)CCN1Cc1ccccc1F` (stereo not drawn), for which the INHIBITION is listed as 10.3%.

Consider `Cc1ccccc1-n1nc(C)c(CN(C)C(C)Cc2ccccn2)c1C` (stereo not drawn), for which the INHIBITION was 24%.

In the case of `CCc1cccc(C)c1NC(=O)NCCCN(CC)S(C)(=O)=O`, the INHIBITION is -17.7%.

Consider `OCCn1nccc1C1CCN(CCOc2cccc(F)c2)CC1`, for which the INHIBITION is 31.9%.

As to `O=C(c1ccc(=O)[nH]c1)N1C[C@H]2CC[C@@H](C1)N(Cc1ccccc1)C2`, the INHIBITION is listed as -70.7%.

Regarding `CC(C)c1nn(C)c(Cl)c1CNC1CCOc2ccccc21` (stereo not drawn), the INHIBITION is given as 53.3%.

Turning to `CCOC(C)c1noc(CN2CCN(c3ccncc3)CC2)n1` (stereo not drawn), the INHIBITION turned out to be 81%.

Consider `CC(C)C(=O)NC1CCN(Cc2cccc3c2OCCO3)CC1`, for which the INHIBITION is 6.81%.

Regarding `CCc1ncncc1C(=O)N1CCCN(Cc2ccccc2C)CC1`, the INHIBITION is reported as 19.6%.

In the case of `COc1ccc(C(C(=O)O)N(C)CCN2CCOCC2)c(C)c1` (stereo not drawn), the INHIBITION stood at 22.5%.

For `OC1CN(Cc2ccccc2)CCN(c2ccncc2)C1` (stereo not drawn), the INHIBITION was 57.6%.

Take `CCCn1nc(C2CCNCC2)n(Cc2ccccc2)c1=O`: the INHIBITION is listed as 26.8%.

In the case of `CCOC[C@@H]1CC[C@H]2[C@H](CCN2S(=O)(=O)c2ccc(F)cc2)O1`, the INHIBITION was determined as -17.1%.

With `COC(=O)CC1CCN(C(=O)c2ccccc2-n2nnnc2C)CC1`, the INHIBITION is 9.57%.

Take `O=C(c1ccsc1)N1CCC2(CCN(Cc3ccccn3)C2=O)C1` (stereo not drawn): the INHIBITION is given as -5.08%.

For the molecule `Cc1cnn(CC(C)NCc2ccc(OCc3cscn3)cc2)c1` (stereo not drawn), the INHIBITION is reported as -11.4%.

Turning to `COC(=O)[C@@H](NC(=O)c1snnc1-c1ccc(OC)cc1)C(C)C`, the INHIBITION was 24.7%.

With `CN(Cc1ccc(N2CCOCC2)cc1)C(=O)Cn1cccnc1=O`, the INHIBITION was 7.08%.

`Cc1nc(CNC(=O)NCC(O)c2ccccc2)cs1` (stereo not drawn): the INHIBITION was determined as 11.2%.

Take `CS(=O)(=O)N1CC2(CCN(C3CCCCC3)CC2)Cc2ccccc21`: the INHIBITION is recorded as 32.5%.

Regarding `O=C(NCCSc1ccccc1)[C@H]1CNC[C@@H](C(=O)N2CCOCC2)C1`, the INHIBITION turned out to be -1.09%.

`O=S(=O)(c1ccccc1)N1CCOCC(Cc2cccnc2)C1` (stereo not drawn): the INHIBITION was determined as 9.05%.

With `CC(=O)N1CCC(c2cncc(N3CCOCC3)n2)CC1`, the INHIBITION came to 41.5%.

Consider `Cc1cccc2nc(-c3nc4c([nH]3)CCCNC4=O)cn12`, for which the INHIBITION amounted to -176%.

Regarding `CCc1cnc(N2CCC3(CCN(Cc4cccc(C)c4)C3=O)C2)nc1` (stereo not drawn), the INHIBITION is 60.5%.

Turning to `O=c1c2sccc2ncn1Cc1cc(C2CC2)[nH]n1`, the INHIBITION is on record as 37.6%.

`CCOc1cncc(NCCc2nnc3ccccn23)n1`: the INHIBITION was determined as 43.4%.

In the case of `CN(C)S(=O)(=O)CCNc1ncc2c(n1)CCN2c1ccccc1`, the INHIBITION turned out to be -26.9%.

As to `CC(C)c1ccc(OCn2ccc(C(=O)N3CCCC3)n2)cc1`, the INHIBITION is on record as 83.4%.

On to `CS(=O)(=O)NCC1CCCN(C(=O)c2cc3ccccc3o2)C1` (stereo not drawn), for which the INHIBITION is given as 57.8%.

In the case of `COCCOC1CCN(C(C(=O)O)c2c(Cl)cccc2OC)CC1` (stereo not drawn), the INHIBITION was 50.3%.

For the molecule `CCN(CC)CC(=O)Nc1ccc(-n2ccc(C(N)=O)n2)cc1`, the INHIBITION is recorded as 50.2%.

Take `CN1N=C(C(=O)N2CCCC(n3ccnc3)C2)CCC1=O` (stereo not drawn): the INHIBITION was 21.6%.

For the molecule `Cc1csc(CNC(=O)N(C)Cc2ccncc2)n1`, the INHIBITION amounted to -53.6835%.

Consider `Cc1nc(C)n(CC2CCCCN2CC(=O)N(C)Cc2ccco2)n1` (stereo not drawn), for which the INHIBITION was 28.6%.

With `CC(=O)N1CCN(C(=O)c2ccc(-c3cccc(C)c3)[nH]c2=O)CC1`, the INHIBITION amounted to 35.7%.

Regarding `O=S(=O)(N1CCCC1)N1CCc2sccc2C1`, the INHIBITION was 82.4%.

Turning to `CCNc1cc2c(nn1)CCN(C(=O)c1nccnc1N)C2`, the INHIBITION is on record as 23.5%.

Take `Cc1nc(C(=O)N2CCc3[nH]nc(Nc4ccccc4)c3C2)co1`: the INHIBITION is recorded as 10.9875%.

Regarding `O=c1c2cc3c(cc2nnn1Cc1ccccc1Cl)OCCO3`, the INHIBITION was 57.3%.

With `O=c1[nH]c2ccc(S(=O)(=O)N(CCO)Cc3ccncc3)cc2[nH]1`, the INHIBITION is listed as 17.5%.

With `Cc1nccn1CCC1CCCCN1Cc1ccncc1` (stereo not drawn), the INHIBITION is recorded as -57.8%.

In the case of `Cc1nc(C(=O)N2CCOC(c3nc(C(C)C)n[nH]3)C2)c[nH]1` (stereo not drawn), the INHIBITION is recorded as -16%.
